Results as given in ChEMBL document CHEMBL4808148, “HDAC6 screening dataset using tau-based substrate in an enzymatic assay yields selective inhibitors and activators” (2021).
The whole screen tested about 5,600 compounds, of which about 390 (7%) showed an effect of 50% or more. Many of the other results were omitted from the sample, so strong results are more common in it than they were.

biological target: T1, Protein deacetylase HDAC6 (Homo sapiens) (UniProt Q9UBN7); conditions: at 10 µM
T1 sequence (whole entry): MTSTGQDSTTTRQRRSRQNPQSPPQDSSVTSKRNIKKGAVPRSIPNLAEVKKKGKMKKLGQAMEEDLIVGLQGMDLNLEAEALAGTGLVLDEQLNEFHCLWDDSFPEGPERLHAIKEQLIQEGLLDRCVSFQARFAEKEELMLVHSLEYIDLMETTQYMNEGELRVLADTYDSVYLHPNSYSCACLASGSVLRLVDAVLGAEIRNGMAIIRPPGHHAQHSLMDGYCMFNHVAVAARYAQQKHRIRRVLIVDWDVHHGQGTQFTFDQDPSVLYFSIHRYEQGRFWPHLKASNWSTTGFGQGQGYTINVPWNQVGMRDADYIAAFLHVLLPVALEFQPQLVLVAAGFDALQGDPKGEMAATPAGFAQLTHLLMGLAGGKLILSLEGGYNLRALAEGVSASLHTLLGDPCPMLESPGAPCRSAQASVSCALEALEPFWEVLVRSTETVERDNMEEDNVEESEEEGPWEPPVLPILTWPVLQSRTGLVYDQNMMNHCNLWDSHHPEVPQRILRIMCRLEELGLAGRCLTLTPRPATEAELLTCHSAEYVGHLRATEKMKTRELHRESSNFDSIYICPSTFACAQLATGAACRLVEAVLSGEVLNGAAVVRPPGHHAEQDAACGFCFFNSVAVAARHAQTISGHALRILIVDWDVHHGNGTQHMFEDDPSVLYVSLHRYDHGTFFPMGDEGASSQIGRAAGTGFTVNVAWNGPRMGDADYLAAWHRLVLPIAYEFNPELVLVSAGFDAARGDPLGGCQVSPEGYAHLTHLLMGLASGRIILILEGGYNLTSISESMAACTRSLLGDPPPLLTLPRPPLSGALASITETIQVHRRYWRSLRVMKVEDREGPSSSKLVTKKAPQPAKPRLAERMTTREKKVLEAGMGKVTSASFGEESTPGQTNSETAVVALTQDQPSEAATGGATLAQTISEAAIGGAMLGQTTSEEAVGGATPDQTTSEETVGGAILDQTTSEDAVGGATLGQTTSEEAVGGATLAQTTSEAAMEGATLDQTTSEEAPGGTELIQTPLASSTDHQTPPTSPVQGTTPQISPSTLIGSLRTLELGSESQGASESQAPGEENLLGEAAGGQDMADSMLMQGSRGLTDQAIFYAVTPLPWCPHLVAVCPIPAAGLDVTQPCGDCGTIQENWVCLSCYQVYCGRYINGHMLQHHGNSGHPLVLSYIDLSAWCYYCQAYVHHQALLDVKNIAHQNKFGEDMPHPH

| SMILES | inhibition [%] |
| --- | --- |
| Cc1cn([C@H]2C=C[C@@H](CO)O2)c(=O)[nH]c1=O | 102 |
| CCCCc1ccc(NS(=O)(=O)c2ccc(F)cc2)cc1 | 18.6 |
| CCCN[C@H]1CCc2nc(N)sc2C1 | 14.3 |
| Cc1ccc(F)cc1C(=O)Nc1ccc(C(=O)N2Cc3cccn3Cc3ccccc32)c(Cl)c1 | -1.78 |
| CCc1cc2c(c(CC)n1)CCC(=O)N2Cc1ccc(-c2ccccc2-c2nnn[nH]2)cc1 | 0.45 |
| Cn1cc(/C=C2/C(=O)Nc3cccnc32)c2ccccc21 | 99.5 |
| c1ccc(N2CCN(Cc3nc4ccccc4[nH]3)CC2)nc1 | 20.5 |
| CC(C)OC(=O)c1cc2c(OCC(O)CNC(C)(C)C)cccc2[nH]1 (stereo not given) | 17 |
| NC(=O)c1ccc2[nH]ccc2c1 | 11.2 |
| O=C(O)COCCN1CCN([C@H](c2ccccc2)c2ccc(Cl)cc2)CC1 | -6.59 |
| O=C(O)COc1ccc(C(=O)c2cccs2)c(Cl)c1Cl | 19.9 |
| Nc1nc2c(cnn2CCc2ccccc2)c2nc(-c3ccco3)nn12 | 61.6 |
| COc1ccc(S(=O)(=O)Nc2cccnc2Nc2ccc(O)cc2)cc1 | 34.3 |
| Nc1ncnc2nc(-c3ccc(N4CCOCC4)nc3)cc(-c3cccc(Br)c3)c12 | 19.8 |
| NC1=NCC2c3ccccc3Cc3ccccc3N12 (stereo not given) | 4.93 |
| CC(C)n1nc(C#Cc2ccccc2)c2c(N)ncnc21 | 19 |
| NC1(c2ccc(-c3nc4ccn5c(=O)[nH]nc5c4cc3-c3ccccc3)cc2)CCC1 | 12.5 |
| CCCCCN1CCC(C(N)=O)CC1 | 3.67 |
| CC(C)(C)c1cc(C(=O)/C=C/c2ccc(C(=O)O)cc2)cc(C(C)(C)C)c1 | 35.2 |
| CCCCOc1ccc(C(=O)Nc2ccc(F)cc2F)cc1 | 69.8 |

| SMILES | inhibition [%] |
| --- | --- |
| C/C(=N\NC(=O)[C@@H]1C(=O)NC[C@H]1c1ccccc1)c1cccc(Br)c1 | 17.4 |
| COc1cccc(-c2cc(NCc3ccc4c(c3)OCO4)nc(N)n2)c1 | 68.7 |
| COc1cc2c(cc1C(F)(F)F)N(C(=O)Nc1cc(F)cc(-c3cccnc3)c1)CC2 | -6.46 |
| O=C(CCCc1ccc(-c2ccccc2F)cc1)Nc1ccc(O)cc1 | 24 |
| NC(=O)[C@H]1CCS[C@@H]2C[C@]3(CCCN3C(=O)Cc3ccc(NC(=O)COc4ccc(Cl)cc4Cl)cc3)C(=O)N12 | 3.16 |
| Cc1ccsc1/C=C/C1=NCCCN1C | 1.45 |
| Cn1cc(CCn2cnc(-c3cnn(C)c3)c2-c2ccc(C#N)cc2)cn1 | 15 |
| Cc1[nH]c(/C=C2\C(=O)Nc3ccccc32)c(C)c1CCC(=O)O | 30.1 |
| Cc1cc([C@@H](C)Nc2ccccc2C(=O)O)c2nc(N3CCOCC3)cc(=O)n2c1 | 92.5 |
| CCCn1c(=O)c2[nH]c(-c3cnn(Cc4cccc(C(F)(F)F)c4)c3)nc2n(CC)c1=O | 101 |
| CCn1c(=O)/c(=C2\Sc3ccccc3N2C)s/c1=C\c1cccc[n+]1CC | 3.58 |
| Cc1cnc(Nc2ccc(OCCN3CCCC3)cc2)nc1Nc1cccc(S(=O)(=O)NC(C)(C)C)c1 | 25 |
| Nc1nncs1 | 6.15 |
| Oc1cccc(Nc2ncc(F)c(Nc3cccc(O)c3)n2)c1 | -0.51 |
| Cc1ncc(C[n+]2csc(CCO)c2C)c(N)n1 | 53 |
| Nc1ccc(/N=N/c2ccccc2)c(N)n1 | 102 |
| COc1ccc2cc1Oc1cc3c(cc1OC)CC[N+](C)(C)[C@H]3Cc1ccc(cc1)Oc1c(OC)c(OC)cc3c1[C@@H](C2)[N+](C)(C)CC3 | 16.5 |
| O=c1cc(N2CCOCC2)nc2c3ccccc3ccn12 | 33.6 |
| Cc1c(CC(C)(C)C(=O)O)n(Cc2ccc(Cl)cc2)c2ccc(F)cc12 | 3.54 |
| O=P(O)(O)OC[C@H]1OC(O)(COP(=O)(O)O)[C@@H](O)[C@@H]1O (stereo not given in full) | 8.76 |

| SMILES | inhibition [%] |
| --- | --- |
| O=c1cc(-c2ccccc2)oc2cc(O)c(O)c(O)c12 | 99.6 |
| O=c1[nH]c2ccccc2n1CCCN1CCN(C(c2ccccc2)c2ccccc2)CC1 | -9.27 |
| COc1cc(OC)cc(N(CCNC(C)C)c2ccc3ncc(-c4cnn(C)c4)nc3c2)c1 | -0.23 |
| COc1ccc(/C=C\CCCCOc2ccc(C(=O)c3cccc(C(=O)O)c3)cc2CCC(=O)O)cc1 | -0.99 |
| CC/C(=C(/CC)c1ccc(O)cc1)c1ccc(O)cc1 | 19.4 |
| N=C(N)NN=C1C=CC(=NNC(N)=S)C=C1 | 8.3 |
| CN(C)/C=N/c1c(I)cc(I)c(CCC(=O)O)c1I | 6.5 |
| NC(=O)Nc1sc(-c2ccc(F)cc2)cc1C(N)=O | 81.4 |
| O=C(Nc1ccc(N2CCC(C(=O)N3CCOCC3)CC2)cc1)c1cnc(Oc2ccccc2)nc1 | 3.27 |
| COc1cc(C(=O)O)ccc1NC(=O)[C@@H]1N[C@@H](CC(C)(C)C)[C@](C#N)(c2ccc(Cl)cc2F)[C@H]1c1cccc(Cl)c1F | 11.2 |
| Cc1nc2c(OCc3ccccc3)cccn2c1CC#N | 76.9 |
| CC1(C)CCC(C)(C)c2cc(C3(c4ccc(C(=O)O)cc4)OCCO3)ccc21 | -3.33 |
| CCC(=O)c1cc(-c2ccc(Cl)cc2)n(-c2ccc(S(N)(=O)=O)cc2)c1C | 23.3 |
| O=C(OCCOCCO)c1ccccc1Nc1cccc(C(F)(F)F)c1 | 46.4 |
| O=C(Nc1c[nH]nc1-c1nc2ccc(CN3CCOCC3)cc2[nH]1)NC1CC1 | 32.3 |
| OCc1cc(C(O)CNCCCCCCOCCCCc2ccccc2)ccc1O (stereo not given) | -5.85 |
| CC(C)C[C@H](N)C(=O)O | 5.48 |
| CCn1c(-c2nonc2N)nc2cnc(Oc3cccc(NC(=O)c4ccc(OCCN5CCOCC5)cc4)c3)cc21 | 7.09 |
| COCCNC(=O)Cn1cnc([N+](=O)[O-])n1 | 6.28 |
| O=C1c2ccccc2C(=O)C1c1ccc(Cl)cc1 | 18.6 |
